Test results published in PubChem BioAssay (Tox21).
Unmarked numbers belong to inactive results. Records with an inconclusive call do not appear. Where a call stands in place of a potency, no number is given. Active and inactive are the calls of the source. The call rests on the fitted dose curve; in most records, active means well fitted curve in the direction sought with a large enough effect in the repeat runs; inconclusive means weak or mixed curves; inactive means no such curve, though single readings can be large; an effect the other way counts as inactive or inconclusive.

Tests used:
[1] = Human pregnane X receptor (PXR) small molecule agonists, qHTS cell viability counter screen (AID 1346977); further: nearly all actives have a fitted effect of over 50% in size; further: potency means the concentration at half of the fitted maximal effect
Procedure, shortened: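 Viability counter screen: CellTiter-Fluor signal in PXR-Luc HepG2 cells, 24hr compound exposure, 37C, 5% CO2.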

[2] = Caspase-3/7 induction in HepG2 cells by small molecules, qHTS assay (AID 1346978); further: nearly all actives have a fitted effect of over 15% in size
Procedure, shortened: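 Wild-type HepG2 cells (2,000/well) were settled 5 h at 37 C, 5% CO2, then exposed to compounds in DMSO for 17 h. Caspase-3/7 activity was read by luminescence 30 min after adding Caspase-Glo 3/7 reagent at room temperature.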

[3] = Caspase-3/7 induction in CHO-K1 cells by small molecules, qHTS cell viability counter screen (AID 1346979); further: nearly all actives have a fitted effect of over 35% in size; further: potency means the concentration at half of the fitted maximal effect
Procedure, shortened: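 Viability readout by fluorescence (CellTiter-Fluor) on wild-type CHO-K1 cells exposed for 16hr at 37C and 5% CO2 to compounds delivered in DMSO; reagent incubated 1hr before reading.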

[4] = Caspase-3/7 induction in CHO-K1 cells by small molecules, qHTS assay (AID 1346980); further: nearly all actives have a fitted effect of over 15% in size
Procedure, shortened: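 Wild-type cells were seeded at 1,500 per well and settled 5 hr at 37 C, 5% CO2, then exposed to DMSO-dissolved compounds for 17 hr. Caspase-Glo 3/7 reagent was added, and luminescence was read after 30min at room temperature.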

[5] = Caspase-3/7 induction in HepG2 cells by small molecules, qHTS cell viability counter screen (AID 1346981); further: nearly all actives have a fitted effect of over 30% in size; further: potency means the concentration at half of the fitted maximal effect; on activity change, negative = cytotoxicity: series mostly up to about 92 µM
Procedure, shortened: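 Fluorescence read-out of live-cell protease activity (CellTiter-Fluor) after 1 hr with reagent. This was measured in the same wells as the caspase-3/7 luminescence, on HepG2 cells exposed to DMSO-dissolved compounds for 16 hr at 37 C.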

[6] = target: Nuclear receptor subfamily 1 group I member 2 (Homo sapiens) (UniProt O75469); test: Human pregnane X receptor (PXR) small molecule agonists, qHTS assay (AID 1346982); further: nearly all actives have a fitted effect of over 35% in size; further: potency means the concentration at half of the fitted maximal effect
Procedure, shortened: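 HepG2 PXR-Luc reporter line, 5% charcoal-stripped FBS; 5 hr pre-incubation, compound (DMSO) 24 hr at 37 C/5% CO2; ONE-Glo 30 min RT; luminescence read-out.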

[7] = target: Nuclear receptor subfamily 1 group I member 2 (Rattus norvegicus) (UniProt Q9R1A7); test: Rat pregnane X receptor (rPXR) activation by small molecules, qHTS assay (AID 1346983); conditions: rPXR luciferase reporter cells, One-Glo luminescence, 24 h; max activation: active compounds read high; further: nearly all actives have a fitted effect of over 20% in size
Procedure, shortened: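 Cell-based rPXR luciferase reporter assay, 2,000 cells per well, rested 5hr at 37 C before compound addition in DMSO, then 24 hr at 37 C. One-Glo reagent was added and luminescence read after 30 min at room temperature.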

[8] = target: Nuclear receptor subfamily 1 group I member 2 (Homo sapiens) (UniProt O75469); test: CYP3A4 induction through human pregnane X receptor (PXR) by small molecules, qHTS assay (AID 1346984); further: nearly all actives have a fitted effect of over 40% in size
Procedure, shortened: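 HepG2-derived DPX-2 line carrying PXR plus a CYP3A4-promoter luciferase reporter; cells plated 5 hr, compound-exposed 24 hr at 37C. CYP3A4 activity probed with 3uM (final) Luciferin-IPA for 3hr, then luciferase read after One-Glo.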

[9] = target: Nuclear receptor subfamily 1 group I member 2 (Homo sapiens) (UniProt O75469); test: Human pregnane X receptor (PXR) activation by small molecules, qHTS assay (AID 1346985); further: nearly all actives have a fitted effect of over 40% in size
Procedure, shortened: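 DPX-2 cells (HepG2 co-transfected with a PXR response element and a CYP3A4-promoter luciferase construct) were seeded at 2,000 per well, rested 5 hr at 37C, then exposed to DMSO-dissolved compounds for 24 hr. Activation was read as luciferase luminescence.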

[10] = target: Cytochrome P450 2D6 (Homo sapiens) (UniProt P10635); test: Cytochrome P450 Family 2 Subfamily D Member 6 (CYP2D6) small molecule antagonists: luciferase reporter qHTS assay (AID 1671196); further: nearly all actives have a fitted effect of over 50% in size; further: potency means the concentration at half of the fitted maximal effect
Procedure, shortened: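 Luminogenic proluciferin substrate, CYP2D6 enzyme; 10 min RT preincubation with compound, NADPH regeneration system added, 1 h RT. Stop/detection reagent, 20 min RT, luminescence read (RLU). Signal proportional to CYP activity.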

Nuclear receptor subfamily 1 group I member 2 (Rattus norvegicus), sequence (Q9R1A7 whole entry, looked up): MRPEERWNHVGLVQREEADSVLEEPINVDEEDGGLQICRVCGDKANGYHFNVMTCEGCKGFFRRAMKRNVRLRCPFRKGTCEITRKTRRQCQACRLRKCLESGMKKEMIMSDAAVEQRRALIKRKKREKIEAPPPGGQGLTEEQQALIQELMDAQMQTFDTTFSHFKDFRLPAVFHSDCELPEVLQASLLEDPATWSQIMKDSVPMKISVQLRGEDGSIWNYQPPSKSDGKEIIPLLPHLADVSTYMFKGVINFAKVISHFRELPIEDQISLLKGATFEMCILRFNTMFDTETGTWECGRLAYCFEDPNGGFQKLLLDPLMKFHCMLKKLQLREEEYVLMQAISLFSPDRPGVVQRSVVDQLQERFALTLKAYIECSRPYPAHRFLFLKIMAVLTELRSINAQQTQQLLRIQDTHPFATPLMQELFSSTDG
Nuclear receptor subfamily 1 group I member 2 (Homo sapiens), sequence (O75469 whole entry, looked up): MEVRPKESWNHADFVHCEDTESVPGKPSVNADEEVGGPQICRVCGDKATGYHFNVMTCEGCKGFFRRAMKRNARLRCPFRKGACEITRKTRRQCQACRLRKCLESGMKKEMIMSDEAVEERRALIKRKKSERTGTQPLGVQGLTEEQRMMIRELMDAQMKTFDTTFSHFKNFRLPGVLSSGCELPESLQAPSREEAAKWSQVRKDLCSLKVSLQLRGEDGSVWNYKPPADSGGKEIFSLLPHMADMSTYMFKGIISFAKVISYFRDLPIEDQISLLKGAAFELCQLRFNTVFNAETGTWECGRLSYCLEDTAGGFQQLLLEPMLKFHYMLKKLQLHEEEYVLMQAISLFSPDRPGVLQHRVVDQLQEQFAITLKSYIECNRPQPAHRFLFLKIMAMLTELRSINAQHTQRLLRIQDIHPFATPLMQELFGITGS
Cytochrome P450 2D6 (Homo sapiens), sequence (P10635 whole entry, looked up): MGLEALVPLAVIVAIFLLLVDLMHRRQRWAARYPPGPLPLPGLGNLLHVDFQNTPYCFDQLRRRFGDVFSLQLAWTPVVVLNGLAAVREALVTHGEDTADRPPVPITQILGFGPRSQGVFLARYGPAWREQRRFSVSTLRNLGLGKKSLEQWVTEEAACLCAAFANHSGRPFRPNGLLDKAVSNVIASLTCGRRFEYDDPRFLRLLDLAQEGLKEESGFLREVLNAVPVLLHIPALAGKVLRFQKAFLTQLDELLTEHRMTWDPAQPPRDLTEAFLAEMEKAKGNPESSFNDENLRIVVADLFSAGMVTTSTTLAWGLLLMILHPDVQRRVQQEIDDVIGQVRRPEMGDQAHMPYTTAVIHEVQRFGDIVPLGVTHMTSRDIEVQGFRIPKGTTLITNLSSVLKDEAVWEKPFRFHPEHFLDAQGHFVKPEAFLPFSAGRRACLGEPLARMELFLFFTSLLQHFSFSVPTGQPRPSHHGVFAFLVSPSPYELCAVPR

Structure (SMILES)	Potency [1]	Potency [2]	Potency [3]	Potency [4]	Potency [5]	Potency [6]	activity change, negative = cytotoxicity [1]	caspase activation [2]	activity change, negative = cytotoxicity [3]	caspase-3/7 activation [4]	activity change, negative = cytotoxicity [5]	activation [6]	max activation [7] [%]	Potency [8]	Potency [9]	Potency [10]
CC(=O)c1cccc([N+](=O)[O-])c1	inactive	inactive	inactive	inactive	inactive	inactive	–	–	–	–	–	–	–	–	–	–
O=C(O)CNCC(=O)O	–	–	–	–	–	–	4.27% [at 8.39 µM]	2.93% [at 8.39 µM]	0.398% [at 8.39 µM]	0.331% [at 8.39 µM]	1.14% [at 8.39 µM]	-2.51% [at 8.39 µM]	–	–	–	–
CC(=O)[O][Al][O]C(C)=O	inactive	inactive	inactive	inactive	inactive	inactive	–	–	–	–	–	–	-1.35	inactive	inactive	inactive
OCc1cc(C(O)CNCCCCCCOCCCCc2ccccc2)ccc1O (configuration not stated)	21.1 µM (active)	inactive	23.7 µM (active)	inactive	26.6 µM (active)	inactive	–	–	–	–	–	–	0.017	–	inactive	–
CCn1cc(C(=O)O)c(=O)c2cnc(N3CCNCC3)nc21	inactive	inactive	inactive	inactive	inactive	inactive	–	–	–	–	–	–	-1.76	inactive	inactive	–
c1cc(CCCc2ccncc2)ccn1	inactive	inactive	inactive	inactive	inactive	61.1 µM (active)	–	–	–	–	–	–	–	–	–	1.78 µM (active)
C[N+]1(CC2COC(c3ccccc3)(C3CCCCC3)O2)CCCCC1 (configuration not stated)	inactive	inactive	inactive	inactive	inactive	inactive	–	–	–	–	–	–	-1.36	inactive	inactive	0.977 µM (active)
O=C(O)C(S)C(S)C(=O)O (configuration not stated)	inactive	inactive	inactive	inactive	inactive	inactive	–	–	–	–	–	–	-9.28	inactive	inactive	–
CCCCC(CC)CN1C(=O)C2C3C=CC(C3)C2C1=O (configuration not stated)	inactive	inactive	inactive	inactive	inactive	27.3 µM (active)	–	–	–	–	–	–	–	–	–	31.7 µM (active)
C=CCOC(=O)CCC1CCCCC1	inactive	inactive	inactive	inactive	inactive	inactive	–	–	–	–	–	–	–	–	–	inactive
O=S(c1cc(Cl)cc(Cl)c1O)c1cc(Cl)cc(Cl)c1O	inactive	inactive	inactive	inactive	inactive	inactive	–	–	–	–	–	–	-2.94	inactive	–	inactive
CC1=CC[C@H](C(C)C)C=C1	inactive	inactive	inactive	inactive	inactive	27.3 µM (active)	–	–	–	–	–	–	–	–	–	–
COC(C)(C)CCO	inactive	inactive	inactive	inactive	inactive	inactive	–	–	–	–	–	–	–	–	–	inactive
Nc1c(CC(=O)O)cccc1C(=O)c1ccc(Br)cc1	inactive	inactive	inactive	inactive	inactive	inactive	–	–	–	–	–	–	-2.12	inactive	inactive	–
Cc1cccc(C)c1NC(=O)CN(CC(=O)O)CC(=O)O	inactive	inactive	inactive	inactive	inactive	inactive	–	–	–	–	–	–	-0.0723	inactive	inactive	inactive
c1ccc(CNCCNCc2ccccc2)cc1	inactive	inactive	inactive	inactive	inactive	inactive	–	–	–	–	–	–	-3.63	inactive	inactive	0.776 µM (active)
CCOC(=O)c1cccnc1	inactive	inactive	inactive	inactive	inactive	inactive	–	–	–	–	–	–	-3.51	inactive	inactive	inactive
CCOCC(O)COc1ccc(NC(=O)CC[S+](C)C)cc1 (configuration not stated)	inactive	inactive	inactive	inactive	inactive	inactive	–	–	–	–	–	–	-0.952	inactive	inactive	–
NCC(=O)CCC(=O)O	inactive	inactive	inactive	inactive	inactive	inactive	–	–	–	–	–	–	-1.79	inactive	inactive	inactive
COc1ccc(C(=O)N2CCN(CC(=O)N3CCOCC3)CC2)cc1	inactive	inactive	inactive	inactive	inactive	inactive	–	–	–	–	–	–	-1.44	inactive	inactive	inactive
CCCCC(CC)COC(=O)CCCCCCCCC(=O)OCC(CC)CCCC (configuration not stated)	inactive	inactive	inactive	inactive	inactive	inactive	–	–	–	–	–	–	–	–	–	inactive
C[C@@H]1C[C@H]2[C@@H]3CCC4=CC(=O)C=C[C@]4(C)[C@@]3(F)[C@@H](O)C[C@]2(C)[C@@]1(O)C(=O)COC(=O)c1ccncc1	inactive	inactive	inactive	inactive	inactive	1.33 µM (active)	–	–	–	–	–	–	–	–	–	11 µM (active)
C=CCOc1ccccc1OCC(O)CNC(C)C (configuration not stated)	inactive	inactive	inactive	inactive	inactive	inactive	–	–	–	–	–	–	5.72	inactive	inactive	–
